High-throughput results: PubChem, several laboratories
NR2F2 inh = NR2F2 (human) inhibition, primary screen | HEK293T NGFI-A luciferase reporter, luminescence | inhibition, % at 8.6 µM | hit rate 0.7% among 370,000 | AID 686940;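 active means inhibition above a per-plate cutoff, mean inhibition of test wells between control levels plus 3 SD, cut at about 38% in these data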;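 further: cells cotransfected with COUP-TFII expression vector driving the NGFI-A reporter; 0% = median of COUP-TF2 test wells and 100% = reporter-only cells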
Target sequence (P24468 whole entry, looked up): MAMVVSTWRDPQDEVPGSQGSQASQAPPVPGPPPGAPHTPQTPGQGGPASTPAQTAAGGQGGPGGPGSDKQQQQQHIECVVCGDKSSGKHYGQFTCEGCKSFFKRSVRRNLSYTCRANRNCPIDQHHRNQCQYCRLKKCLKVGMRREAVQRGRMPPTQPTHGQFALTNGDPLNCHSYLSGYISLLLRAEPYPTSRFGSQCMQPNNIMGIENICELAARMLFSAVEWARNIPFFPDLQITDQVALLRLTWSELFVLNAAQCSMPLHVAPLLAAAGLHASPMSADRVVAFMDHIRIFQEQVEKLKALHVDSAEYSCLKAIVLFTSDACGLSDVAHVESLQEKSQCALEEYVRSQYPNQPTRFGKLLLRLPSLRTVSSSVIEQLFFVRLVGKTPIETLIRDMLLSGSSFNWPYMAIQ
Gli-Sufu antag = Gli-Sufu pathway antagonism | AID 588413 | inhibition, % at 5 µM | hit rate 0.74% among 340,000 | Sufu-KO-LIGHT fibroblasts, Gli luciferase reporter luminescence;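 active means inhibition above about 55%, limit read from the data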;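 further: 0% = DMSO-treated cells and 100% = wells with medium but no cells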
Jurkat NFkB inh = inhibitors of the PMA/ionomycin-induced NF-kB reporter in Jurkat cells. PMA/ionomycin-induced NF-kB luciferase reporter, luminescence. inhibition, % at 4 µM. hit rate 0.53% among 330,000. AID 435003; in the data active means inhibition above about 50%
697 NFkB inh = inhibitors of the PMA/ionomycin-induced NF-kB reporter in 697 B cells; 697 B-cell NF-kB luciferase reporter, 16 h; inhibition, % at 4 µM; hit rate 0.33% among 330,000; AID 435022; in the data active means inhibition above about 35%
GalR3 antagonist = antagonists of human GalR3; O60755; HEK293 GalR3-CNG cAMP membrane potential fluorescence; galR3 body fused to GalR1 C-terminus; inhibition, % at 3 µM; hit rate 0.44% among 360,000; AID 651719;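 active means inhibition above the screen-wide average plus 3 SD, cut at about 13% in these data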;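 further: forskolin and galanin both at EC90 stimulate the cells; cAMP rise reported by CNG channel membrane potential dye signal; 0% = forskolin plus galanin with DMSO and 100% = forskolin alone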
Target sequence (O60755 1-299 limits assumed): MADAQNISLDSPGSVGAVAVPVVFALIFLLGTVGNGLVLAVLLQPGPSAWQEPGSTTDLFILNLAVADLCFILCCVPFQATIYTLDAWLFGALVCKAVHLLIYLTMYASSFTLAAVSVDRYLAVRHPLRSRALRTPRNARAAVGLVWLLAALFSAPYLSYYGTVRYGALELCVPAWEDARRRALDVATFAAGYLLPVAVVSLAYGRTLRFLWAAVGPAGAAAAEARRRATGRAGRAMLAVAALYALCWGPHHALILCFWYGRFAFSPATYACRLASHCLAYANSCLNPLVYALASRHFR
Jurkat NFkB conf = lowers PMA/ionomycin-induced NF-kB signal in Jurkat cells; hit rate 27% among 2,700; Jurkat NF-kB luciferase, 16 h; inhibition, % at 4 µM; shares compounds with Jurkat NFkB inh; AID 435020;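 active means inhibition reaching about 45% at 4 µM in either replicate, limit read from the data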;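 further: plate controls were PMA/ionomycin stimulated DMSO wells for no effect and unstimulated DMSO wells for full effect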
697 NFkB conf = inhibitors of the PMA/ionomycin-induced NF-kB reporter in 697 B cells, retest | shares compounds with 697 NFkB inh | 697 B-cell NF-kB luciferase, 16 h | inhibition, % at 4 µM | hit rate 35% among 2,000; in the data active means inhibition mostly above about 28%, no sharp cut-off; inactive means mostly below about 22%
Gli-Sufu confirm = Gli-SUFU antagonism confirmation, single concentration | shares compounds with Gli-Sufu antag | Sufu-KO-LIGHT cells, Gli luciferase reporter, luminescence | inhibition, % at 5 µM | hit rate 40% among 2,500 | AID 602428;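 active means mean inhibition at 5 µM reaching about 45%, limit read from the data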;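 further: plate controls were DMSO-treated cells for no effect and wells lacking cells for full effect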
Gli cytotox = cytotoxicity counter-screen for Gli-SUFU antagonists | hit rate 32% among 2,500 | Sufu-KO-LIGHT cells cytotoxicity, ATP luminescence | cytotoxicity, % at 5 µM | shares compounds with Gli-Sufu antag | AID 651994;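 active means mean cytotoxicity at 5 µM above about 25%, limit read from the data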;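 further: cells exposed to compound overnight for roughly 16 to 18 hours; plate controls were DMSO wells with cells for no effect and medium without cells for full effect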
Wnt3a cs = counter-screen for Gli-SUFU antagonists: Wnt3a reporter inhibition | shares compounds with Gli-Sufu antag | inhibition, % at 6.25 µM | Wnt-LIGHT cells, Wnt3a-driven luciferase reporter, luminescence | AID 651995 | hit rate 20% among 2,500;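 active means mean inhibition above about 25%, limit read from the data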
GalR3 conf = confirmation of human galanin receptor 3 antagonists | shares compounds with GalR3 antagonist | HEK293 GalR3 CNG cAMP biosensor, membrane potential fluorescence; galR3 fused to GalR1 carboxy tail; challenged with forskolin and galanin at EC90 | inhibition, % at 3 µM | hit rate 59% among 1,600;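 active means inhibition above the primary screen's cutoff, the mean inhibition of all screened compounds plus 3 SD, cut at about 13% in these data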;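 further: 0% = forskolin plus galanin and 100% = forskolin alone with DMSO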
CNG parental = parental cell agonism counter-screen for GalR3 antagonists; shares compounds with GalR3 antagonist; HEK293-CNG parental cells, cAMP membrane potential fluorescence; normalised: DMSO wells 0%, forskolin wells 100%; activation, % at 3 µM; hit rate 10% among 1,600; AID 652268; in the data active means activation above about 1.3%
VP16 Luc counter = counter-screen for COUP-TFII antagonists: inhibitors of VP16; shares compounds with NR2F2 inh; HEK293 Gal4-VP16 luciferase reporter, luminescence; inhibition, % at 8.5 µM; hit rate 25% among 2,500; AID 687007; in the data active means inhibition above about 13%
NR2F2 inh conf = confirmation of human COUP-TFII (NR2F2) inhibitors. hit rate 45% among 2,500. shares compounds with NR2F2 inh. inhibition, % at 8.5 µM. HEK293 NGFI-A luciferase reporter, luminescence;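 active means mean inhibition over three repeats above a set limit taken from the earlier primary screen, cut at about 38% in these data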;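 further: 100% = cells given the luciferase reporter alone without the COUP-TF2 vector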
Numbers without * were called inactive; nt = not tested or not shown. Rows were chosen to be rich in hits. Some 2% of all compounds tested hit in one or more screens of this group.

SMILES	NR2F2 inh	Gli-Sufu antag	Jurkat NFkB inh	697 NFkB inh	GalR3 antagonist	Jurkat NFkB conf	697 NFkB conf	VP16 Luc counter	NR2F2 inh conf	others
O=C(CN1C(=O)CN=C(c2ccccc2)c2cc(Cl)ccc21)NC1CCCCC1	7.0	nt	nt	nt	nt	nt	nt	nt	nt
O=C(NCCN1CCC2(CC1)C(=O)NCN2c1ccccc1)c1ccc(OC(F)(F)F)cc1	10.3	nt	nt	nt	-2.8	nt	nt	nt	nt
CCOc1cccc(CNCCc2c(C)[nH]c3ccc(OC(F)(F)F)cc23)c1O	51.4*	44.9	66.4*	-24.5	72.5*	24.9	nt	-3.3	40.9*	GalR3 conf=95.6*;CNG parental=-0.4
COc1cc2c(cc1OC)[C@@H]1C(=O)c3ccc4c(c3O[C@@H]1CO2)C[C@H](C(C)C)O4	67.2*	83.3*	74.5*	71.5*	97.5*	77.8*	80.9*	2.5	62.6*	Gli-Sufu confirm=85.3*;Gli cytotox=42.2*;Wnt3a cs=52.8*;GalR3 conf=115.5*;CNG parental=0.1
CC(=O)C1CCC2(O)C3CCC4=CC(=O)CCC4(C)C3CCC12C (stereo not given)	6.0	2.1	nt	nt	-4.9	nt	nt	nt	nt
Brc1csc(N2CCNCC2)n1	-2.7	nt	nt	nt	nt	nt	nt	nt	nt
C[C@@H]1O[C@@H](O[C@@H]2C=C3CCC4C(CC[C@]5(C)[C@@H](c6ccc(=O)oc6)CC[C@]45O)[C@@]3(C)CC2)[C@H](O)[C@H](O)[C@H]1O (stereo not given in full)	81.3*	1.4	99.8*	102.2*	16.1*	97.0*	98.6*	56.4*	82.3*
CC[C@H](C)[C@@H]1OC(=O)[C@H](C(C)C)N(C)C(=O)[C@H](C(C)C)NC(=O)[C@@H](C)[C@@H](CCCC#CBr)OC(=O)[C@H](C(C)C)N(C)C(=O)C2CCCN2C1=O (stereo not given in full)	25.0	nt	nt	nt	nt	nt	nt	nt	nt
CC(=O)N1c2ccccc2C(c2ccccc2)=NCC1C(=O)NCc1ccccc1 (stereo not given)	-17.8	nt	nt	nt	nt	nt	nt	nt	nt
C[C@@H]1O[C@@H](O[C@@H]2C=C3CC[C@@H]4C(CC[C@]5(C)[C@@H](c6ccc(=O)oc6)CC[C@]45O)[C@@]3(C)CC2)[C@H](O)[C@H](O)[C@H]1O (stereo not given in full)	72.6*	-1.6	100.3*	90.3*	32.5*	94.3*	98.9*	54.8*	80.5*
C=C1C(=O)O[C@@H]2C[C@@H](C)[C@@H]3C=CC(=O)[C@@]3(C)[C@@H](O)[C@H]12	97.0*	96.7*	99.4*	101.6*	nt	95.4*	104.5*	83.9*	99.4*
N#CC1c2ccccc2-n2nncc2CN1C(=O)c1ccc([N+](=O)[O-])o1 (stereo not given)	3.7	nt	nt	nt	nt	nt	nt	nt	nt
O=C1CN=C(c2ccccc2)c2oc3ccc(Br)cc3c2N1	1.2	2.6	0.6	16.3	-4.6	nt	nt	nt	nt
CC[n+]1c(/C=C/C=C/c2ccc(N(C)C)cc2)sc2ccccc21	78.6*	86.6*	69.6*	-35.1	19.4*	20.2	nt	23.4*	82.1*	GalR3 conf=74.4*;CNG parental=3.5*
C=C(CO)CC1CC(O)[C@]2(C)OC3CC4OC5C[C@]6(C)O[C@]7(C)CCC8OC9C[C@]%10(C)OC%11C(C)=CC(=O)OC%11CC%10OC9C[C@@H](C)C8OC7CC6O[C@]5(C)C/C=C\C4OC3CC2O1 (stereo not given in full)	2.5	10.8	23.2	18.6	-3.2	nt	nt	nt	nt
CC(=O)c1cn(Cc2ccccc2C#N)c2ccccc12	47.3*	58.7*	52.2*	47.2*	90.3*	54.8*	29.8*	2.2	53.0*	Gli-Sufu confirm=62.6*;Gli cytotox=18.4;Wnt3a cs=34.1*;GalR3 conf=102.6*;CNG parental=0.5
C[C@H]1CCC/C=C/[C@@H]2C[C@H](O)C[C@H]2[C@H](O)/C=C/C(=O)O1	50.4*	88.9*	97.8*	65.7*	0.0	-15.1	80.8*	10.2	33.5
OC1CN2CCCC(O)C2C1O (stereo not given)	-5.5	nt	nt	nt	-7.1	nt	nt	nt	nt
COc1cc(C)c(CN2CC=C(c3ccc(F)cc3)CC2)cc1C	4.3	23.0	-15.5	-21.9	-10.0	nt	nt	nt	nt
C[C@@H]1O[C@@H](O[C@H]2C[C@@H](O)[C@]3(CO)[C@H]4[C@H](O)C[C@]5(C)[C@@H](C6COC(=O)C6)CC[C@]5(O)[C@@H]4CC[C@]3(O)C2)[C@H](O)[C@H](O)[C@H]1O (stereo not given in full)	67.8*	1.8	95.8*	-402.8	21.5*	71.6*	-496.4	20.6*	58.8*
CC(C)C(NC(=O)OCc1ccccc1)P(=O)(Oc1ccccc1)Oc1ccccc1 (stereo not given)	19.7	nt	nt	nt	nt	nt	nt	nt	nt
Nc1ncnc2c1ccn2[C@@H]1O[C@H](CO)[C@@H](O)[C@H]1O	63.7*	22.6	86.3*	74.6*	-6.3	85.4*	98.2*	32.1*	50.6*
COP(=O)(C(=O)Nc1ccccc1)C(CC(C)C)NC(=O)OCc1ccccc1 (stereo not given)	-13.2	nt	nt	nt	nt	nt	nt	nt	nt
Cc1cc(C)c2c(ccc3cccc[n+]32)c1	16.5	51.4	56.9*	-10.4	-2.3	38.5	nt	nt	nt
